Experimental data from PubChem BioAssay (NCI).
About 83,000 compounds went through this panel and 20% of them were active in at least one assay; those are over-represented in the sample as a whole.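 Method: cells in 96-well plates; compound added at one concentration; 48 h incubation; percent growth measured; values under 10 scored active.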

What was measured:
Test in all cases: NCI-60 one-dose screen, 48 h (100 = growth as untreated, 0 = no growth, -100 = all killed)
HCT-15 colon = conditions: 10 µM unless noted
HT29 colon = conditions: 10 µM unless noted
SNB-75 CNS = conditions: 10 µM unless noted
SNB-19 CNS = conditions: 10 µM unless noted
U251 CNS = conditions: 10 µM unless noted
PC-3 prostate = conditions: 10 µM unless noted
SK-MEL-5 melanoma = conditions: 10 µM unless noted
UACC-62 melanoma = conditions: 10 µM unless noted
LOX IMVI melanoma = conditions: 10 µM
SK-MEL-28 melanoma = conditions: 10 µM unless noted
SK-MEL-2 melanoma = conditions: 10 µM unless noted
EKVX NSCLC = conditions: 10 µM unless noted
SN12C renal = conditions: 10 µM unless noted
UO-31 renal = conditions: 10 µM unless noted
TK-10 renal = conditions: 10 µM unless noted
A498 renal = conditions: 10 µM unless noted
CCRF-CEM leukemia = conditions: 10 µM unless noted
MOLT-4 leukemia = conditions: 10 µM unless noted
ACHN renal = conditions: 10 µM unless noted
CAKI-1 renal = conditions: 10 µM unless noted

Measured: growth

Cc1cc(C)cc(OCC(=O)O)c1
inactive: HCT-15 colon 94.4% | HT29 colon 119% | SNB-75 CNS 94.8% | SNB-19 CNS 97.1% | U251 CNS 103% | PC-3 prostate 104% | SK-MEL-5 melanoma 110% | UACC-62 melanoma 98.5% | LOX IMVI melanoma 98.7% | SK-MEL-28 melanoma 107% | SK-MEL-2 melanoma 91.4% | EKVX NSCLC 101% | SN12C renal 99.1% | UO-31 renal 86.9% | TK-10 renal 97.8% | A498 renal 105% | CCRF-CEM leukemia 132% | MOLT-4 leukemia 124%

NNC(=O)N/N=C1\C(=O)N(c2nccs2)C(=O)C(=O)C1c1nc2ccccc2s1 (configuration not stated)
inactive: HCT-15 colon 116% | HT29 colon 94.1% | SNB-75 CNS 81.8% | SNB-19 CNS 101% | U251 CNS 80% | PC-3 prostate 82.6% | SK-MEL-5 melanoma 96.5% | UACC-62 melanoma 90.5% | LOX IMVI melanoma 96.3% | SK-MEL-28 melanoma 112% | SK-MEL-2 melanoma 98.4% | EKVX NSCLC 84.8% | UO-31 renal 75.5% | TK-10 renal 114% | ACHN renal 109% | CAKI-1 renal 96.7% | A498 renal 98.3%

CC(=O)Nc1ccc(C(=O)c2ccc(S(=O)(=O)Nc3ccccc3)cc2)cc1
inactive: HCT-15 colon 104% | HT29 colon 96.7% | SNB-75 CNS 78.1% | SNB-19 CNS 80.3% | U251 CNS 91.9% | PC-3 prostate 87.2% | SK-MEL-5 melanoma 89.8% | UACC-62 melanoma 83.1% | LOX IMVI melanoma 91.6% | SK-MEL-28 melanoma 114% | SK-MEL-2 melanoma 80.6% | EKVX NSCLC 105% | SN12C renal 98.6% | UO-31 renal 85.7% | ACHN renal 104% | CAKI-1 renal 106% | A498 renal 79.2% | CCRF-CEM leukemia 82.8% | MOLT-4 leukemia 102%

CCCCCCCCCCCCCCCCCC(=O)NCCNC(=O)CCCCCCCCCCCCCCCCC
inactive: HCT-15 colon 95.1% | HT29 colon 49.1% | SNB-75 CNS 82.8% | SNB-19 CNS 108% | U251 CNS 94.5% | PC-3 prostate 65% | SK-MEL-5 melanoma 102% | UACC-62 melanoma 104% | LOX IMVI melanoma 61.4% | SK-MEL-28 melanoma 105% | SK-MEL-2 melanoma 90.2% | SN12C renal 97.2% | UO-31 renal 49% | TK-10 renal 106% | ACHN renal 86.2% | CAKI-1 renal 83.3% | A498 renal 101% | CCRF-CEM leukemia 61.9% | MOLT-4 leukemia 67.2%

Cc1[nH]nc(C(N)=O)c1[N+](=O)[O-]
inactive: HCT-15 colon 95.2% | HT29 colon 108% | SNB-75 CNS 99.6% | SNB-19 CNS 93.2% | U251 CNS 103% | PC-3 prostate 100% | SK-MEL-5 melanoma 91.2% | UACC-62 melanoma 90.3% | LOX IMVI melanoma 97.2% | SK-MEL-28 melanoma 93.2% | SK-MEL-2 melanoma 119% | SN12C renal 98.4% | UO-31 renal 96.8% | TK-10 renal 106% | ACHN renal 99.3% | CAKI-1 renal 102% | A498 renal 78.4% | CCRF-CEM leukemia 105% | MOLT-4 leukemia 109%

ON1CCCC1
inactive: HCT-15 colon 101% | HT29 colon 95.3% | SNB-75 CNS 83.2% | SNB-19 CNS 103% | U251 CNS 100% | PC-3 prostate 101% | SK-MEL-5 melanoma 109% | UACC-62 melanoma 105% | LOX IMVI melanoma 94.8% | SK-MEL-28 melanoma 106% | SK-MEL-2 melanoma 106% | SN12C renal 102% | UO-31 renal 95.5% | TK-10 renal 94% | ACHN renal 109% | CAKI-1 renal 92.9% | A498 renal 97.5% | MOLT-4 leukemia 81%

CC(CO)(CO)C(=O)O
inactive: HCT-15 colon 100% | HT29 colon 102% | SNB-75 CNS 97.4% | SNB-19 CNS 105% | U251 CNS 102% | PC-3 prostate 94.9% | SK-MEL-5 melanoma 97.3% | UACC-62 melanoma 103% | LOX IMVI melanoma 97.9% | SK-MEL-28 melanoma 110% | SK-MEL-2 melanoma 108% | SN12C renal 105% | UO-31 renal 98.6% | TK-10 renal 103% | ACHN renal 103% | CAKI-1 renal 99% | A498 renal 85.3% | CCRF-CEM leukemia 93.5% | MOLT-4 leukemia 108%

CCOC(=O)CSCCC#N
inactive: HCT-15 colon 100% | HT29 colon 97.9% | SNB-75 CNS 97% | SNB-19 CNS 104% | U251 CNS 105% | PC-3 prostate 97.8% | SK-MEL-5 melanoma 111% | UACC-62 melanoma 99.3% | LOX IMVI melanoma 96.3% | SK-MEL-28 melanoma 96.6% | SK-MEL-2 melanoma 105% | SN12C renal 97.9% | UO-31 renal 98.8% | TK-10 renal 101% | ACHN renal 95.2% | CAKI-1 renal 96% | A498 renal 83.1% | CCRF-CEM leukemia 102% | MOLT-4 leukemia 91.5%

C=CCC(O)C=C (configuration not stated)
inactive: HCT-15 colon 101% | HT29 colon 110% | SNB-75 CNS 99.3% | SNB-19 CNS 101% | U251 CNS 102% | PC-3 prostate 101% | SK-MEL-5 melanoma 102% | UACC-62 melanoma 104% | LOX IMVI melanoma 97.3% | SK-MEL-28 melanoma 105% | SK-MEL-2 melanoma 106% | SN12C renal 101% | UO-31 renal 83.1% | TK-10 renal 96.2% | ACHN renal 100% | CAKI-1 renal 97.4% | A498 renal 88.7% | CCRF-CEM leukemia 94.1% | MOLT-4 leukemia 91.4%
